The results in this text go back to PubChem BioAssay (Tox21).

The structures appear in SMILES notation. Results filed as inconclusive are left out. Entries that show only a call come without a potency. Active and inactive are the calls of the source. Calls come from the whole dose curve; as a rule, active = well fitted inhibition curve with a large enough effect in the signal ratio in the repeat runs (not every such curve was filed as active); inconclusive = weak or mixed curves, or effect the other way; inactive = no such curve, though single readings can be large or run the other way; the % refers to the signal ratio.

In this assay the target is Bile acid receptor (Homo sapiens) (UniProt Q96RI1). The experiment in a line: qHTS assay to identify small molecule antagonists of the farnesoid-X-receptor (FXR) signaling pathway (AID 743217). As to conditions: HEK293T FXR-UAS-bla, beta-lactamase ratio, CDCA-stimulated, 16 h; series mostly up to 62.6 µM. From the text: U.S. Tox21 Program National Center for Advancing Translational Sciences [NCATS] NIH Chemical Genomics Center [NCGC] U.S. Environmental Protection Agency [EPA] National Institutes of Environmental Health Sciences [NIEHS] National Toxicology Program [NTP] U.S. Food and Drug Administration [FDA] Tox21 Assay Overview: The farnesoid-X-receptor (FXR), a nuclear hormone receptor, is highly expressed in liver, intestine, kidney and adrenal cortex. Natural ligands of FXR are the bile acids (Cholic acid, Chenodeoxy cholic acid etc). FXR is an important regulator of diverse metabolic pathways, including the bile acid homeostasis, lipid and glucose metabolisms. FXR regulates the expression of target genes by binding either as a monomer or as a heterodimer with the retinoid X receptor (RXR). Numerous studies have reported that FXR exerts protective function during cholestasis, diabetes, liver regeneration, and cancer. To identify compounds that inhibit FXR signaling, GeneBLAzer FXR-UAS-bla HEK 293T cell line (Invitrogen, Carlsbad, CA) containing a beta-lactamase reporter gene under the control of a UAS response element was used to screen the Tox21 10K compound library.
Chain of Bile acid receptor (Homo sapiens) (Q96RI1 whole entry, looked up): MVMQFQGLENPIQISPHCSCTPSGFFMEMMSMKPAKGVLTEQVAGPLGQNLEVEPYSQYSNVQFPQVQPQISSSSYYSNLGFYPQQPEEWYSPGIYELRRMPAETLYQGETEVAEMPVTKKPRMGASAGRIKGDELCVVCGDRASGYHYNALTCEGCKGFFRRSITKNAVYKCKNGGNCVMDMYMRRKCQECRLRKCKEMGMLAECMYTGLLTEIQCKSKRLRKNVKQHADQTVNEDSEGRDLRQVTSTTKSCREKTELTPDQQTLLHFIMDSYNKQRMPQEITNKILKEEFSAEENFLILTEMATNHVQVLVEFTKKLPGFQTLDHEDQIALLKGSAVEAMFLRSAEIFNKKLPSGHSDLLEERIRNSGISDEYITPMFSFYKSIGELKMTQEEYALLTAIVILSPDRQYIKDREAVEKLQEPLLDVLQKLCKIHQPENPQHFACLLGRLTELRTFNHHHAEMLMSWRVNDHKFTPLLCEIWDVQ
Tox21 Assay Protocol Summary: FXR-bla cells were dispensed at 5000 cells/5uL/well in 1536-well black wall/clear bottom plates using a Multidrop Combi (Thermo Fisher Scientific, Waltham, MA) dispenser. After the assay plates were incubated at 37C and 5% CO2 for 5 h, 23 nL of compounds dissolved in DMSO, positive controls or DMSO only was transferred to the assay plate by a Pintool station (Kalypsys, San Diego, CA), followed by addition of 1 uL Chenodeoxycholic acid (50 uM, final concentration in the wells). The assay plates were incubated at 37C for 16 h. After 1 uL of LiveBLAzerTM B/G FRET substrate was added using a Bioraptr Flying Reagent Dispenser (FRD) workstation (Beckman Coulter, Indianapolis, IN), the plates were incubated at room temperature for 2 h, and fluorescence intensity was measured by an Envision plate reader (PerkinElmer, Shelton, CT).
(In qHTS, concentration-response curves come from the screen itself.)
In the case of `CCCOC(=O)C(C)O` (stereo not given), the Potency result was “inactive”.

For the compound `CC(=O)c1ccc2c(c1)Cc1ccccc1-2`, the Potency result was “inactive”.

Take `Cc1cccc(C)c1OCC(C)N` (stereo not given): the Potency entry is “inactive”.

With `NS(=O)(=O)c1ccc(NC(=O)CCC(=O)O)cc1`, the Potency entry was “inactive”.

With `O=C1CC(c2ccc(Cl)cc2)CC(=O)N1`, the Potency entry was “inactive”.

For the compound `Cc1ccsc1/C=C/C1=NCCCN1C`, the Potency entry was “inactive”.

Regarding `CN(CCOc1ccc(NS(C)(=O)=O)cc1)CCc1ccc(NS(C)(=O)=O)cc1`, the Potency entry is “inactive”.

For `OC[C@H](Cc1cccc(O)c1)[C@H](CO)Cc1cccc(O)c1`, the Potency entry was “inactive”.

Regarding `CCOc1cc(NC(C)=O)ccc1C(=O)OC`, the Potency result is “inactive”.

For the compound `CCCC/C=C\CCCCCCCCCC=O`, the Potency result is “inactive”.

As to `CCCCCCOC(=O)CC`, the Potency entry is “inactive”.

Turning to `COc1ccc(Br)c(C)c1`, the Potency entry is “inactive”.

Regarding `CN1C(C)(C)CCCC1(C)C`, the Potency entry was “inactive”.

For `C#CC(C)N(C)C(=O)Nc1ccc(Cl)cc1` (stereo not given), the Potency entry is “inactive”.

In the case of `CCCCCCCCC(=O)Cl`, the Potency entry was “inactive”.

Turning to `Nc1nnc(-c2cccc(Cl)c2Cl)c(N)n1`, the Potency result was “inactive”.

As for `CCOCCOC(=O)/C=C/c1ccc(OC)cc1`, the Potency entry was “inactive”.

Consider `NCCS`, for which the Potency result is “inactive”.

Consider `COc1cc(N)ccc1C`, for which the Potency result is “inactive”.

Consider `CCCC(=O)C(C)=O`, for which the Potency result was “inactive”.

`CC(C)C(=O)OCCc1ccccc1`: the Potency entry was “inactive”.

`C[C@H](N)[C@H](O)c1cccc(O)c1`: the Potency result was “inactive”.

Consider `CCCCCCCCC1CCC(=O)O1` (stereo not given), for which the Potency result is “inactive”.

For `NNc1nnc(NN)c2ccccc12`, the Potency result was “inactive”.

Turning to `CCCCCCCCOS(=O)(=O)O`, the Potency result is “inactive”.

For `CN(C)CCOCCO`, the Potency entry was “inactive”.

Regarding `CC(=C(CCOC(=O)C(C)C)SSC(CCOC(=O)C(C)C)=C(C)N(C=O)Cc1cnc(C)nc1N)N(C=O)Cc1cnc(C)nc1N`, the Potency result was “inactive”.

Turning to `c1ccc2c(c1)ccc1c3ccccc3ccc21`, the Potency entry is “inactive”.

As to `CC(=O)OC(C)OC(=O)C(C)c1ccc(-c2ccccc2)c(F)c1` (stereo not given), the Potency entry is “inactive”.

Take `NC(CO)C(=O)NNCc1ccc(O)c(O)c1O` (stereo not given): the Potency entry was “inactive”.

Take `CCN(CC)CC(=O)Nc1c(C)cccc1C`: the Potency entry is “inactive”.

Take `CC(C)NCC(O)COc1ccc(COCCOC(C)C)cc1` (stereo not given): the Potency result is “inactive”.

For `O=C(CCNNC(=O)c1ccncc1)NCc1ccccc1`, the Potency entry is “inactive”.

On to `CCCCOCCOC(=O)COc1nc(Cl)c(Cl)cc1Cl`, for which the Potency entry is “inactive”.

For `N[C@@H](COP(=O)(O)O)C(=O)O`, the Potency result was “inactive”.

On to `C[Si](C)=O`, for which the activity change, negative = inhibition was 6.53% [at 5.95 µM] (inactive).

Take `CCCCCCCCCCl`: the Potency entry was “inactive”.

For `OCCCCC(O)CO` (stereo not given), the Potency result is “inactive”.

For the compound `CC(C)C[C@H](NC(=O)CNC(=O)[C@H](Cc1ccc(O)cc1)NC(=O)[C@H](CO)NC(=O)[C@H](Cc1c[nH]c2ccccc12)NC(=O)[C@H](Cc1cnc[nH]1)NC(=O)[C@@H]1CCC(=O)N1)C(=O)N[C@@H](CCCN=C(N)N)C(=O)N1CCC[C@H]1C(=O)NCC(N)=O` (stereo in doubt), the Potency result was “inactive”.

With `O=C(O)c1ccc(Cl)cc1Cl`, the Potency result was “inactive”.
